This passage reports Percent Effect results from ChEMBL document CHEMBL3988442, “University of Dundee, Small-Polar-MMV Screening Library” (2021).

Hit rate of the full screen: of about 69,000 compounds, about 30 (0.04%) showed an effect of 50% or more. The sample as a whole holds a higher share of strong results than the screen did.

The assay concerns the target T1, Histidine--tRNA ligase (Trypanosoma cruzi (strain CL Brener)) (UniProt Q4DA54).
T1 sequence (whole entry): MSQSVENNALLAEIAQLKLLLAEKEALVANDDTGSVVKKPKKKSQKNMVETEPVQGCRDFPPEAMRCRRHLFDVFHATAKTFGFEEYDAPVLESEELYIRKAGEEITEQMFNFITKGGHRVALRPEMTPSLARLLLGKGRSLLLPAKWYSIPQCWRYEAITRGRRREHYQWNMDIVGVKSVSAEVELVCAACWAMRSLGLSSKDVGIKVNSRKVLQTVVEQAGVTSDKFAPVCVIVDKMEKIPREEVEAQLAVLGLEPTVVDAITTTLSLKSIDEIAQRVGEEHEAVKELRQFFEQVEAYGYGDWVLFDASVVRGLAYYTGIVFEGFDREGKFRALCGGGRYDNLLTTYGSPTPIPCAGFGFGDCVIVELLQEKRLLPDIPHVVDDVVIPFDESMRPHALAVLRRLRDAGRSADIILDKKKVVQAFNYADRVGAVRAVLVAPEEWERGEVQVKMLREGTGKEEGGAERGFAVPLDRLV
Kind of assay: Trypanosoma cruzi histidyl tRNA synthetase (Tc-HisRS). Also on record: scale not given: direction of the effect not stated beside the values. The following applies: 30 µM. It counts as functional.
Regarding `O=C(NC1CC1)N1C[C@H]2CN(Cc3cccc(F)c3)C(=O)[C@H]2C1`, the Percent Effect came out at 5.88%.

With `CN(C)CCO[C@H]1CN(C(=O)c2ccc(C#N)cc2)[C@@H]2COC[C@H]12`, the Percent Effect was determined as 15.7%.

`CCN1CC[C@@]2(C(=O)N3CCOCC3)CCN(C(=O)C(C)C)CC[C@@H]12`: the Percent Effect worked out at 4.85%.

In the case of `CCN1CCO[C@@H]2CN(C(=O)NCc3ccccc3)CC[C@@H]2C1`, the Percent Effect was 1.06%.

Consider `NCC1Cc2cc(-c3nccc(N4CCC(O)CC4)n3)cc(Cl)c2O1` (configuration not stated), for which the Percent Effect stood at 53.1%.

Regarding `Cc1ncccc1NC(=O)[C@@H]1CCO[C@@H]2CCN(c3ccccc3)C[C@@H]21`, the Percent Effect came to 7.26%.

As for `O=C(O)c1cncc(Cc2ccc(F)cc2)c1`, the Percent Effect came to 62.8%.

On to `O=C(O)[C@]12CCCN(CC3CCOC3)C[C@H]1CN(c1ncccn1)C2` (some centres not stated), for which the Percent Effect is -2.21%.

Regarding `O=C(CCc1ccccc1)N[C@H]1CC[C@@]2(CCC(=O)N2)CC1`, the Percent Effect is 9.71%.

With `O=C(c1ccccn1)N1C[C@@H]2CC[C@H](C1)N(C(=O)CCc1cccs1)C2`, the Percent Effect turned out to be 5.02%.

On to `O=C(N1CCOCC1)[C@@]12CCO[C@@H]1CCN(CC1CCCC1)C2`, for which the Percent Effect was found to be 0%.

As to `CN1CCCCC1c1ncc2c(n1)CCN(Cc1ccc(Cl)c(F)c1)C2` (configuration not stated), the Percent Effect was found to be 30%.

Regarding `Cc1ccsc1C(=O)N1C[C@@H]2CN(Cc3ccoc3)CCO[C@@H]2C1`, the Percent Effect was 3.87%.

`NC(=O)c1ccc(OCC(=O)N2CCCC2c2ccc[nH]2)cc1` (configuration not stated): the Percent Effect amounted to 9.13%.

On to `CC1=CC[C@@H]2CN(C(=O)c3ccc(-c4nnn(C)n4)cc3)C[C@@H]2C1`, for which the Percent Effect was found to be 0.8%.

In the case of `COc1ccc(CNC(=O)Nc2ccc(=O)n(C)c2)cc1`, the Percent Effect was found to be 76.6%.

For the compound `c1ccc2c(c1)N(CC1CCOC1)CC21CCN(c2cnccn2)CC1` (configuration not stated), the Percent Effect was 29.6%.

In the case of `O=C(CSc1nc2nncc-2c(O)n1-c1ccccc1)N1CCOCC1`, the Percent Effect is 7.22%.

Regarding `COc1ccc(C2CC(=O)Nc3nc(N4CCOCC4)sc32)cc1` (configuration not stated), the Percent Effect worked out at -2.48%.

As for `Cc1cc(C(=O)N2C[C@@H]3COC[C@]3(c3nnc(C)o3)C2)on1`, the Percent Effect is 0.99%.

`CO[C@H]1[C@@H]2CC[C@H]1CN(c1nc(C)nc3ccsc13)C2`: the Percent Effect turned out to be -6.52%.

As to `CS(=O)(=O)NC[C@]12COC[C@H]1CN(C(=O)C1CCSCC1)C2`, the Percent Effect was found to be -6.35%.

As for `CN(Cc1cccnc1)C[C@H]1OC[C@@H]2CCN(c3ncccn3)C[C@@H]21`, the Percent Effect stood at -3.09%.

Consider `CC(C)N1[C@H](Cn2cncn2)C[C@@H]2CN(Cc3ccsc3)CC[C@@H]21`, for which the Percent Effect is 0%.

For the compound `c1cnc(N2C[C@@H]3COC[C@]3(COCC3CCCC3)C2)nc1`, the Percent Effect is 14.3%.

In the case of `CCn1ncc(CN2C[C@@H]3CCCN3C[C@@H]2CCSC)c1C`, the Percent Effect amounted to 8.99%.

With `Fc1ccc(F)c(CN2CCC(c3cc4ncccc4cn3)CC2)c1`, the Percent Effect stood at 29.2%.

On to `CCCn1cc(NC(=O)c2ccc(S(=O)(=O)CC)cc2)ccc1=O`, for which the Percent Effect is 35%.

Consider `COc1ccc(C2CC(=O)Nc3nc(N4CCOCC4)sc32)c(OC)c1` (configuration not stated), for which the Percent Effect was determined as 72%.

Take `COc1cccn(CC(=O)N2CCCC3(CCOCC3)C2)c1=O`: the Percent Effect was 9.9%.

In the case of `CCOC(=O)[C@]12CCCN(Cc3nccs3)C[C@H]1CN(S(C)(=O)=O)C2`, the Percent Effect was 6.45%.

Take `CCN(CC)CCNC(=O)CCc1c(C)nn(-c2ccccc2Cl)c1C`: the Percent Effect amounted to 0%.

As to `COC[C@@]12CCC[C@@H]1CN(C(=O)N1CCCC1)C2`, the Percent Effect is 5.03%.

For `CC(C)=CCN1CCN(Cc2nc3ccccc3[nH]2)[C@H]2CS(=O)(=O)C[C@H]21`, the Percent Effect came out at 4.35%.

For the compound `Fc1cccc(CN2CCC(c3cc4ncccc4cn3)CC2)c1F`, the Percent Effect was 33.9%.

In the case of `CCC1=N[C@@]2(CC[C@@H]3CN(C(=O)NCc4ccccc4)C[C@@H]32)C(=O)N1C`, the Percent Effect stood at 3.83%.

As for `Cc1occc1C(=O)N1C[C@@H]2OCCN(CCN3CCCC3)[C@@H]2C1`, the Percent Effect turned out to be 4.9%.

For the compound `CC(C)=CCN1C[C@H]2CC[C@@H]1CN(C(=O)c1ccc3c(c1)OCO3)C2`, the Percent Effect was -7.73%.

Regarding `Cc1nc(CO[C@H]2CN(C(=O)c3cccnc3)[C@@H]3COC[C@H]23)cs1`, the Percent Effect was -1.03%.

For `O=C(N1CCCC1)N1CC[C@H]2[C@H]1CCN2c1ncccn1`, the Percent Effect is 6.8%.

With `COCCN1CCN(Cc2nccs2)[C@H]2CS(=O)(=O)C[C@H]21`, the Percent Effect was found to be 4.08%.

As for `Cn1cc(NC(=O)NCc2ccsc2)ccc1=O`, the Percent Effect came out at 72.7%.

As for `O=C(c1ccnnc1)N1CCN2C[C@H](Oc3cccc(F)c3)C[C@H]2C1`, the Percent Effect was found to be 1.62%.

As to `O=C1CC[C@H]2[C@H](CCN2C(=O)C2CCCO2)N1Cc1ccncc1` (some centres not stated), the Percent Effect amounted to -3.83%.

For `CCO[C@@H]1CC[C@H]2[C@H]1OCCN2CCOCc1ccccc1`, the Percent Effect was 4.12%.

Turning to `CCN(CC)c1ccc2ccc(C(=O)NC3CC3)cn12`, the Percent Effect was 36.8%.

Consider `O=C([C@H]1C[C@@H]2CCN(c3cccc(F)c3)C[C@H]2O1)N1CCCC1`, for which the Percent Effect is 0.952%.

With `Cc1cccc(C(=O)N2C[C@H](NS(C)(=O)=O)[C@@H]3OCCC[C@@H]32)n1`, the Percent Effect is 12.6%.

Regarding `CN(Cc1ccsc1)C(=O)Nc1ccc(=O)n(C)c1`, the Percent Effect was 13%.

On to `Cc1cccnc1CN1CCN(CC(=O)N(C)C)[C@@H]2CS(=O)(=O)C[C@@H]21`, for which the Percent Effect was 7.03%.

For the compound `CC1CCN(c2ccc(C(=O)N3CCCC3c3nncn3C)cn2)CC1` (configuration not stated), the Percent Effect was found to be 3.87%.

On to `Cn1cc(NC(=O)N2CCCC2c2ccccn2)ccc1=O` (configuration not stated), for which the Percent Effect was determined as 69.3%.

`CNc1nc2c(s1)C(c1ccccc1Cl)CC(=O)N2` (configuration not stated): the Percent Effect was determined as 17.4%.

On to `CS(=O)(=O)N1C[C@H]2C[C@H](C(=O)N3CCOCC3)[C@@H](C1)O2`, for which the Percent Effect was determined as 4.85%.

`CN(C)C(=O)CN1C[C@H]2CCN(C(=O)c3ccccc3)CC[C@H]2S1(=O)=O`: the Percent Effect is 4.3%.

Consider `Cc1ccc(CN2CCC[C@]3(C(=O)O)CN(CC4CC4)C[C@@H]3C2)s1`, for which the Percent Effect was determined as -3.17%.

`COc1cccc(C2CC(=O)Nc3nc(N4CCCCC4)sc32)c1OC` (configuration not stated): the Percent Effect was 74.5%.

For `CNC(=O)[C@@]12CCC3(CCN(C(=O)COC)CC3)[C@@H]1CN(S(C)(=O)=O)C2`, the Percent Effect was found to be 3.74%.

Turning to `COCCN1CCN(c2ccc3ccc(C(=O)NC4CC4)cn23)CC1`, the Percent Effect stood at 35%.

Turning to `CN(C)C(=O)[C@@H]1CCO[C@@H]2CCN(Cc3ccccc3)C[C@@H]21`, the Percent Effect is 5.88%.

Consider `O=C(NCc1ccccc1)[C@H]1C[C@@H]2CN(S(=O)(=O)C3CC3)C[C@H]1O2`, for which the Percent Effect came out at 6.01%.

`CCCn1cc(NC(=O)c2ccncc2)ccc1=O`: the Percent Effect was 38.3%.
